# Assay outcomes (PubChem)
# ELG1 genotoxic: genotoxicity induction in ELG1-luciferase HEK293T cells; Potency, µM (top dose mostly 46 µM), hits mostly activators; actives 1.3% (n = 330,000); HEK293T ELG1-luciferase reporter, luminescence, 16 h; note: nearly all actives have a fitted effect of over 60% in size
#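 Genotoxic stress is detected as increased luminescence from luciferase-tagged ELG1 in HEK293T cells, measured with ONE-Glo after a 16 hr treatment at 37 °C.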
# ELG1 DNA repair: inhibitors of ELG1-dependent DNA repair in HEK293T cells | HEK293T ELG1-luciferase reporter, luminescence, 16 h; DNA damage induced by 5-fluorouridine | Potency, µM (series often up to 46.1 µM), actives largely listed as inhibitors | actives 2.3% (n = 330,000) | AID 504467; note: nearly all actives have a fitted effect of over 55% in size
#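 Luminescence from the luciferase reporter, measured 30 min after ONE-Glo reagent at room temperature, was the read-out. Beforehand, 2,000 cells per well were exposed for 16 hr at 37 °C to 5-fluorouridine together with compound or vehicle.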
# NPC1 promoter act: activates the NPC1 promoter. AID 485313. actives 2.4% (n = 320,000). Huh7 NPC1 promoter luciferase reporter, 24 h. Potency, µM (doses to about 9.22 µM), usual class: activators; note: nearly all actives have a fitted effect of over 60% in size
#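 Cells: Huh7 expressing luciferase under the NPC1 promoter, 1500/well. Seeded 2 h, compound added, incubated 24 h at 37 °C. Luciferase reagent, 10 min ambient, then luminescence.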
# FLuc counter: firefly luciferase modulation, counter-screen for miR-21 project | purified FLuc, Km substrates, luminescence inhibition | Potency, µM (top dose mostly 57.5 µM), hits mostly inhibitors | actives 6.9% (n = 360,000) | P08659; note: nearly all actives have a fitted effect of over 55% in size
# Target sequence (P08659 whole entry, looked up): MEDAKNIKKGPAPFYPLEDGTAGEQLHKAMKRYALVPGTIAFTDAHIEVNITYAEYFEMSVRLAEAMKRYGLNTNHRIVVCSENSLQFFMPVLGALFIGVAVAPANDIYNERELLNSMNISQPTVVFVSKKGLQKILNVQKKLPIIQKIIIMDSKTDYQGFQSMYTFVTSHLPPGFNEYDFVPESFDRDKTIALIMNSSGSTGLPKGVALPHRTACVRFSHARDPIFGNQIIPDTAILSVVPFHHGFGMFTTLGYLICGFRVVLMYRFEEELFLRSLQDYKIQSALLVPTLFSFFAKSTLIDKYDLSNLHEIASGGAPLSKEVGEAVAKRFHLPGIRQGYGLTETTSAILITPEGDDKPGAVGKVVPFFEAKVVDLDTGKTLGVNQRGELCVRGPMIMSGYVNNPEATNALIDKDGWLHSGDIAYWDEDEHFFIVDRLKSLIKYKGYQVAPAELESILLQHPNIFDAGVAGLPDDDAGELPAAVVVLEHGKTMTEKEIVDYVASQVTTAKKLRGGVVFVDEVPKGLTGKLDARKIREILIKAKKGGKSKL
#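 Purified P. pyralis luciferase, 10 nM final, with Km-level 10 uM D-luciferin and 10 uM ATP in 50 mM Tris acetate pH 7.5, 10 mM Mg acetate, 0.01% Tween-20, 0.05% BSA; 6-point qHTS titration about 60 µM downward; luminescence read.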
# Rab9 promoter act: activates the Rab9 promoter; Huh7 Rab9 promoter-luciferase reporter, luminescence, 24 h; actives 2.8% (n = 320,000); Potency, µM (highest dose often 9.22 µM), most hits filed as activators; AID 485297; note: nearly all actives have a fitted effect of over 60% in size
#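 Quantitative HTS format; Huh7 Rab9-luciferase reporter cells (1500/well) receive compound 2 h post-plating, incubate 24 h at 37 °C, then get luciferase reagent for 10 min before luminescence reading.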
# SMN2 splice enh: SMN2 splice variant enhancement. HEK293 SMN2-luciferase splicing reporter, luminescence, 30-36 h. Potency, µM (top dose mostly 46.1 µM), usual class: activators. actives 2.8% (n = 210,000); note: nearly all actives have a fitted effect of over 55% in size
#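 qHTS luciferase splicing reporter: luminescence rises when SMN2 exon 7 is included in transfected HEK293 cells. Compound exposure lasted 30-36 h at 37C, with 4.5 mM final sodium butyrate as control, followed by a ONE-Glo read.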
# Hits are given with their value; i = inactive; ? = inconclusive; nt = no result shown. Sampled rows, rich in hits. Any-hit rate of the full collection: about 9.2%. Calls come from the whole dose curve; as a rule, active = well fitted curve in the direction sought with a large enough effect; inconclusive = small, poorly fitted or top-dose-only effect, or another doubt; inactive = no such curve, though single readings can be large; an effect the other way counts as inactive or inconclusive.
SMILES,ELG1 genotoxic,ELG1 DNA repair,NPC1 promoter act,FLuc counter,Rab9 promoter act,SMN2 splice enh
Cc1ccc2nc(SCC(=O)c3ccc(O)cc3O)[nH]c2c1,?,?,?,8.5µM,3.2µM,nt
CCOc1ccc2nc(NC(=O)c3ccccc3)sc2c1,nt,nt,nt,0.536µM,nt,1.26µM
CCC(C)(C)NC(=O)C(Sc1ccccc1)c1ccccc1 (stereo not drawn),i,i,i,i,i,nt
Cc1cc(NC(=O)Nc2cccc(Cl)c2)n(-c2ccccn2)n1,i,16.4µM,i,?,i,nt
Cc1cc(C)cc(NS(=O)(=O)c2ccc3[nH]cc(C(=O)NCc4ccco4)c(=O)c3c2)c1,i,10µM,i,i,i,i
O=C(c1cnn(C(=O)COc2ccccc2F)c1)c1cc(F)ccc1O,i,i,i,i,i,nt
CCc1nc2ccc(C)cc2c(C(=O)Oc2cccc3cccnc23)c1C,i,?,i,i,i,i
COC(=O)c1ccc(-c2nc(CN3CCN(Cc4cccc(C)c4)CC3)c(C)o2)cc1,i,i,i,i,i,nt
COc1ccc(OCc2cc(C(=O)NCC3CCCCO3)no2)c(Cl)c1 (stereo not drawn),?,?,?,?,4µM,nt
CC(C)(C)OC(=O)n1cc(C(=O)c2ccccc2O)cn1,i,i,i,?,i,nt
Fc1ccccc1-c1csc(-c2cccnc2)n1,?,?,?,15.1µM,?,nt
COc1cccc(C(=O)Nc2nnc(C(C)C)s2)c1,3.66µM,?,3.55µM,3.38µM,1µM,2.51µM
Cc1ccc(C2=NN(S(=O)(=O)c3ccccc3)C(c3ccccc3O)C2)cc1 (stereo not drawn),i,?,i,i,i,i
CCc1ncc(/C=C2\C(=O)Nc3ccccc32)[nH]1,i,?,?,13µM,?,nt
Cc1cccc(C(=O)c2c(N)sc3c2CCC(C)C3)c1 (stereo not drawn),?,?,?,21µM,?,nt
CC(NCc1ccc(S(N)(=O)=O)cc1)C(=O)Nc1ccc([N+](=O)[O-])cc1Cl (stereo not drawn),i,23µM,i,i,i,i
Cc1ccc(-n2nc(C)c3c(C(F)(F)F)cc(-c4cccnc4)nc32)cc1Cl,nt,nt,nt,i,nt,i
COc1ccc(-c2cn3cccnc3n2)cc1NC(=O)Nc1cc(C)ccc1C,nt,nt,i,2.39µM,i,i
O=C(/C=C/c1ccc(Cl)c(Cl)c1)N1CCc2ccccc21,?,?,3.2µM,?,2.8µM,7.1µM
Cc1nn(C)c(C)c1/C=C/C(=O)c1ccccc1,16.4µM,?,?,19µM,3.55µM,i
CC(C)(C)c1nnc(NC(=O)c2cccs2)s1,?,?,2.8µM,11µM,2.8µM,nt
COc1ccc(-c2cc3nc(C)cc(-c4ccc(OC)cc4)n3n2)cc1,i,i,i,?,i,nt
O=S(=O)(Nc1cc(C(F)(F)F)ccc1N1CCOCC1)c1ccc2ccccc2c1,i,i,i,i,i,i
Oc1ccc(-c2csc(-c3ccccc3)n2)cc1O,?,?,i,15.1µM,i,?
O=C(/C=C/c1cccs1)N1CCc2ccccc21,1.8µM,?,4µM,0.48µM,4µM,2.8µM
SMILES,ELG1 genotoxic,ELG1 DNA repair,NPC1 promoter act,FLuc counter,Rab9 promoter act,SMN2 splice enh
CS(=O)(=O)c1ccc2nc(NC(=O)c3ccccc3)sc2c1,?,?,0.63µM,2.1µM,0.5µM,nt
Nc1nc(-c2ccc(Cl)cc2)nnc1-c1ccc(Br)cc1,?,?,1.8µM,?,1.1µM,nt
COc1cccc(NC(=O)COC(=O)c2ccccc2C(=O)N2CCN(c3ccccc3)CC2)c1,i,?,i,i,i,i
Cc1cc(NCc2ccccn2)n2c(nc3ccccc32)c1C#N,i,i,i,i,i,i
Cn1c(=NC(=O)C2CCCCC2)sc2cc([N+](=O)[O-])ccc21,i,i,i,i,?,nt
Cc1nc2ccc(C(=O)Nc3ccc4nc[nH]c4c3)cc2[nH]1,i,i,i,?,i,nt
O=c1c(/C=N\NS(=O)(=O)c2ccccc2)coc2ccc(Cl)cc12,i,14.6µM,i,i,i,nt
CCCCCc1ccc(OCCOCCn2c[n+](C)c3ccccc32)c(CCCCC)c1,i,7.3µM,i,i,i,i
COc1ccc(CSC2=CS(=O)(=O)c3ccccc3N2)cc1,i,?,i,i,i,i
Cc1cc(C)c(NC(=O)C2CCN(C(=O)N3CCOc4ccccc43)CC2)c(C)c1,nt,nt,nt,i,nt,nt
